# Results as given in the supplement of paper PMC10646978.
# ± gives the standard deviation.
# Legend:
# Conditions in all cases: modulator concentration 10 µM
# [1] = tested on: RAW-Dual (murine macrophage reporter line); experiment: NF-kB reporter (SEAP) activity fold change vs agonist alone; higher = enhanced NF-kB activity
# Method in brief: (§1)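 In 384-well plates holding 50 000 RAW-Dual murine macrophage reporter cells per well, compound at 10 μM final was pre-incubated for 1 hour at 37 °C, after which a PRR agonist was added overnight. Supernatant SEAP read with QUANTI-Blue at 620 nm absorbance reported NF-κB, and Lucia luciferase read with QUANTI-Luc luminescence reported IRF. Fold change values come from dividing each reporter signal by the mean of agonist-only control wells on the same plate, averaged over replicate plates with propagated errors.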
# [2] = tested on: RAW-Dual (murine macrophage reporter line); experiment: IRF reporter (Lucia luciferase) activity fold change vs agonist alone; higher = enhanced IRF activity
# Method in brief: as §1
# [3] = tested on: RAW-Dual (murine macrophage reporter line); experiment: viability score (confluency relative to resting cells, overnight) (fraction); higher = more viable, active = viable (0.7 or more)
# Method in brief: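 Overnight exposure to 10 μM final compound was carried out on RAW-Dual macrophages in 384-well plates. IncuCyte software generated two confluency masks over all wells imaged with IncuCyte. The viability score gives confluency in relation to resting cells. A compound met the cutoff if each mask exceeded 70% of resting cells.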
# [4] = agonist: CpG ODN 1826 0.5 ug/mL
SMILES,"NF-kB reporter [1, 4]",NF-kB reporter ([1]; agonist: LPS 0.1 ug/mL),NF-kB reporter ([1]; agonist: MPLA […]),IRF reporter ([2]; agonist: 3'3'-cGAMP 10 ug/mL),IRF reporter ([2]; agonist: LPS 0.1 ug/mL),IRF reporter ([2]; agonist: MPLA […]),viability score [3]
CC(C(=O)O)c1ccc2c(c1)[nH]c1ccc(Cl)cc12 (configuration not stated),0.96 ± 0.15,1.13 ± 0.24,0.879 ± 0.064,0.937 ± 0.054,1.19 ± 0.2,1.05 ± 0.16,1 (active)
O=C(Nc1nc2ccccc2n1CCN1CCOCC1)C1CCCCC1,1.03 ± 0.1,1 ± 0.088,0.933 ± 0.068,1.03 ± 0.039,1.55 ± 0.27,1.07 ± 0.12,1.02 (active)
COC(=O)c1cc(NC(=O)C2CCCC2)cc(C(=O)OC)c1,0.969 ± 0.18,1 ± 0.13,1.15 ± 0.13,0.871 ± 0.09,1.13 ± 0.28,0.97 ± 0.14,0.633 (inactive)
COC(=O)C(CCSC)NC(=O)c1cc(OC)c(OC)c(OC)c1 (configuration not stated),1.08 ± 0.18,1.09 ± 0.096,1.1 ± 0.14,1.02 ± 0.031,0.923 ± 0.089,1.07 ± 0.12,0.712 (active)
C[C@H](Oc1cc(-c2cnn(C3CCNCC3)c2)cnc1N)c1c(Cl)ccc(F)c1Cl,0.85 ± 0.069,0.896 ± 0.11,0.942 ± 0.08,1.03 ± 0.047,1.1 ± 0.23,1.17 ± 0.38,0.998 (active)
O=C1CSC(=S)N1c1ccc(Cl)cc1,0.606 ± 0.049,0.665 ± 0.077,0.854 ± 0.059,0.389 ± 0.059,0.673 ± 0.03,0.869 ± 0.11,0.988 (active)
COC(=O)c1ccc(C=NN=C2C(=O)Nc3ccccc32)cc1,0.968 ± 0.069,1.05 ± 0.09,0.995 ± 0.028,0.527 ± 0.028,1.09 ± 0.053,1.13 ± 0.11,0.998 (active)
CC(=O)Nc1ccc(C(=O)Nc2ccccc2)c(NC(C)=O)c1,1.11 ± 0.088,0.852 ± 0.14,1.09 ± 0.051,0.726 ± 0.035,0.875 ± 0.087,0.747 ± 0.071,0.997 (active)
CCCC(=O)Nc1ccc(N2CCOCC2)c(Cl)c1,1.09 ± 0.21,1.04 ± 0.098,0.964 ± 0.098,0.875 ± 0.026,1.28 ± 0.22,1.21 ± 0.12,1 (active)
CC(C)Cc1ccc(C(C)C(=O)O)cc1.NCCCC[C@H](N)C(=O)O (configuration not stated),1.11 ± 0.26,0.97 ± 0.05,0.963 ± 0.064,0.903 ± 0.032,1.47 ± 0.16,1.41 ± 0.18,0.536 (inactive)
Cl.Cl.Clc1ccc(Nc2nnc(Cc3ccncc3)c3ccccc23)cc1,1.04 ± 0.15,1 ± 0.24,1.14 ± 0.31,0.628 ± 0.021,1.12 ± 0.2,0.926 ± 0.14,0.979 (active)
O=c1cc(CO)occ1O,0.97 ± 0.075,0.901 ± 0.076,1.06 ± 0.11,1.04 ± 0.041,1.28 ± 0.12,1.33 ± 0.19,1.03 (active)
Cc1cc2c(C)cc[n+](CCCS(=O)(=O)[O-])c2cc1C,0.942 ± 0.078,1.05 ± 0.066,0.918 ± 0.059,0.946 ± 0.038,1.42 ± 0.09,1.3 ± 0.22,1 (active)
CC(C(=O)O)c1ccc2c(c1)Cc1cccnc1O2 (configuration not stated),1.29 ± 0.17,1.41 ± 0.38,1.1 ± 0.1,0.966 ± 0.03,1.55 ± 0.28,1.15 ± 0.14,0.985 (active)
O=C(c1cc2ccccc2o1)N1CC(N2C(=O)CCC2=O)C1,0.894 ± 0.054,0.957 ± 0.076,1.05 ± 0.066,1.03 ± 0.055,1.32 ± 0.26,1.44 ± 0.38,0.985 (active)
CCCCCCc1ccc(O)cc1O,1.02 ± 0.14,0.919 ± 0.21,0.874 ± 0.058,0.588 ± 0.057,1.2 ± 0.23,1.2 ± 0.13,0.298 (inactive)
CCOC(=O)C1CCCN(S(=O)(=O)Cc2ccccc2)C1 (configuration not stated),0.766 ± 0.067,0.879 ± 0.043,1.02 ± 0.089,0.814 ± 0.04,1.42 ± 0.096,1.53 ± 0.14,1.01 (active)
CCOc1ccccc1NC(=O)Nc1ccc2c(c1)CCC(=O)N2C,1.91 ± 0.14,1.41 ± 0.11,0.99 ± 0.057,0.404 ± 0.025,0.282 ± 0.032,0.389 ± 0.079,0.933 (active)

SMILES,"NF-kB reporter [1, 4]",NF-kB reporter ([1]; agonist: LPS 0.1 ug/mL),NF-kB reporter ([1]; agonist: MPLA […]),IRF reporter ([2]; agonist: 3'3'-cGAMP 10 ug/mL),IRF reporter ([2]; agonist: LPS 0.1 ug/mL),IRF reporter ([2]; agonist: MPLA […]),viability score [3]
O=C(O)CCCN1CCC(O[C@@H](c2ccc(Cl)cc2)c2ccccn2)CC1.O=S(=O)(O)c1ccccc1,1.37 ± 0.19,1.24 ± 0.3,0.988 ± 0.059,0.995 ± 0.046,1.18 ± 0.26,1.09 ± 0.1,0.985 (active)
COc1ccc(C2Nc3ccccc3-c3nnc(SCc4ccc(C)cc4)nc3O2)cc1C (configuration not stated),0.964 ± 0.079,1.07 ± 0.086,0.919 ± 0.04,0.961 ± 0.13,0.992 ± 0.041,1.06 ± 0.15,1 (active)
COc1ccc(CNCc2cccc(C(F)(F)F)c2)cc1,0.749 ± 0.083,1.04 ± 0.087,1.02 ± 0.045,1.12 ± 0.14,0.966 ± 0.071,1.37 ± 0.21,0.27 (inactive)
Cc1ccc2nc(NC(=O)CSc3nc4c(c(=O)n3-c3ccccc3)SCC4)sc2c1,0.845 ± 0.11,0.887 ± 0.1,0.853 ± 0.081,0.662 ± 0.021,1.16 ± 0.14,1.27 ± 0.18,1.02 (active)
c1ccc(CSc2nnc(-c3cccnc3)o2)nc1,0.986 ± 0.056,1.09 ± 0.084,1 ± 0.074,0.992 ± 0.036,0.95 ± 0.13,0.858 ± 0.33,1 (active)
COc1ccc(C2CC(=O)C(=Cc3c[nH]c4ccccc34)C(=O)C2)cc1 (configuration not stated),0.91 ± 0.055,1.04 ± 0.11,0.905 ± 0.08,0.76 ± 0.04,1.25 ± 0.11,1.1 ± 0.13,0.991 (active)
Cc1c(Cl)cccc1NC(=O)C(Cl)=Cc1ccccc1,0.757 ± 0.082,0.929 ± 0.11,1.07 ± 0.095,0.799 ± 0.04,1.13 ± 0.068,1.25 ± 0.11,1.01 (active)
CCOc1ccc(C=Nc2cccc3ncccc23)cc1,0.971 ± 0.084,1.02 ± 0.067,0.958 ± 0.077,0.424 ± 0.019,1.15 ± 0.11,0.979 ± 0.095,1 (active)
CC1(C)CC(=O)C2=C(C1)OC(N)=C(C#N)C2C1CCCCC1 (configuration not stated),0.983 ± 0.076,0.926 ± 0.12,0.929 ± 0.093,0.987 ± 0.089,1.33 ± 0.22,1.47 ± 0.19,1.01 (active)
O=C(CSc1ccc2ccccc2n1)NC1=NCCS1,0.89 ± 0.051,0.986 ± 0.062,0.972 ± 0.06,0.968 ± 0.033,1.2 ± 0.077,0.958 ± 0.23,1.01 (active)
Cc1ccc(N2CC(C(=O)NCC3CCCO3)CC2=O)cc1 (configuration not stated),1.02 ± 0.082,0.97 ± 0.099,1.03 ± 0.037,1.03 ± 0.22,1.05 ± 0.051,1.17 ± 0.076,1 (active)
Cc1cccc(Oc2ccc(NC(=O)c3ccco3)cc2)c1,0.777 ± 0.18,0.981 ± 0.081,1 ± 0.095,0.516 ± 0.037,1.07 ± 0.24,1.27 ± 0.14,0.97 (active)
Cc1oncc1C(=O)Nc1ccc(C(F)(F)F)cc1,2.06 ± 0.4,1.1 ± 0.16,1.09 ± 0.071,1.31 ± 0.045,1.12 ± 0.29,2.03 ± 0.2,0.357 (inactive)
C/C(O)=C(\C#N)C(=O)Nc1ccc(C(F)(F)F)cc1,0.861 ± 0.037,1.04 ± 0.084,1.01 ± 0.074,0.855 ± 0.044,1.24 ± 0.26,1.4 ± 0.58,1 (active)
O=C(O)CCn1c2c(c3ccccc31)C[C@H](NS(=O)(=O)c1ccc(F)cc1)CC2,1.13 ± 0.27,0.94 ± 0.061,0.947 ± 0.06,0.879 ± 0.072,1.2 ± 0.29,1.1 ± 0.12,1 (active)
O=S(=O)(NC1CC1)c1cnn(-c2ccccc2)c1,0.903 ± 0.048,0.908 ± 0.073,1.08 ± 0.079,1.07 ± 0.062,1.3 ± 0.3,1.52 ± 0.57,0.964 (active)
COc1ccc2cc1Oc1ccc(cc1)C[C@H]1c3c(cc4c(c3Oc3cc5c(cc3OC)CCN(C)[C@@H]5C2)OCO4)CCN1C,0.195 ± 0.011,1.09 ± 0.091,0.928 ± 0.059,0.786 ± 0.045,0.931 ± 0.099,0.889 ± 0.12,0.991 (active)
O=C(CSC1CCCCC1)Nc1cc(C(F)(F)F)ccc1Cl,0.516 ± 0.045,1.38 ± 0.11,1.39 ± 0.063,1.45 ± 0.14,2.2 ± 0.16,1.47 ± 0.43,1.01 (active)
